Experimental data: PubChem BioAssay AID1159580 (chemical genetic matrix, 2015)
The campaign covered roughly 5,500 compounds. About 2,000 (36%) were called active. About 18% were inconclusive and are not listed. Cut-off read from the data, not from the text of the source: active = normalized growth mostly below about 0.91 (no sharp cut-off); inconclusive = no clear call, values can overlap the other calls; inactive = mostly above about 0.92. The list shows a part of the results.

Assay: chemical genetic growth profiling, strain panel (AID 1159580);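 note: tested at 20 µM; growth read once vehicle control cultures reached saturation at 30 °C; 1 = growth at the plate median or of vehicle wells; lower values mean less growth of the strain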
Conditions: S. cerevisiae deletion strains, growth OD

Measured: normalized growth

CCC(C)N(C)C(=O)c1cc2ccccc2c(-c2ccccc2Cl)n1 (centres undefined)
inactive: locus YAL040C, strain CLN3, active compounds read low 0.965 | locus YDR363W, strain ESC2, active compounds read low 0.973 | locus YER002W, strain NOP16, active compounds read low 1.03 | locus YGR078C, strain PAC10, active compounds read low 0.998 | locus YNL175C, strain NOP13, active compounds read low 1 | locus YNL197C, strain WHI3, active compounds read low 0.95 | locus YNL224C, strain SQS1, active compounds read low 0.988 | locus YNL322C, strain KRE1, active compounds read low 0.987 | locus YOR083W, strain WHI5 (second series), active compounds read low 0.955
